Measurements reported in PubChem BioAssay (NCI).
This is part of a sample that, as a whole, favours compounds with a hit. Of some 79,000 tested, about 15% had one in any assay. Active and inactive are the calls of the source. Rule as the data show it: active = growth inhibition above about 70%; inactive = the rest.

Experiment: NCI Yeast Anticancer Drug Screen. Data for the rad50 strain (AID 155);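 also: 0% = growth of vehicle-only cultures of the same strain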
Conditions: S. cerevisiae rad50 strain growth inhibition; at 50.0 µM; hits give high values
How it was run: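 Yeast carrying a defined DNA repair defect were exposed to test compounds, and growth was compared with vehicle-treated controls to give percent inhibition.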
For `Nc1cc2[nH]c(=O)c3cc([N+](=O)[O-])ccc3c2cc1Cl`, the growth inhibition was 63.1% (inactive). In the case of `Cc1cccc(NC(=O)CC(=O)N2N=C(N3c4ccccc4Sc4ccccc43)CC2c2ccccc2)c1` (stereo not given), the growth inhibition was -1.85% (inactive). With `N[C@@H](CO)[C@@H](O)c1ccc([N+](=O)[O-])cc1` the growth inhibition was 1.5% (inactive). In the case of `CCCCCCCCCCCCCCCCC(C)=O`, the growth inhibition was 2.2% (inactive). With `COc1cc(C2C(Cl)C(=O)N2n2cnc3ccccc3c2=O)ccc1O` (stereo not given) the growth inhibition was -22.7% (inactive). For `NNC(=O)N/N=C1\C(=O)N(c2ccc(Cl)c(Cl)c2)C(=O)C(=O)C1c1nc2ccccc2s1` (stereo not given), the growth inhibition was 41.4% (inactive). With `CCCNC(=O)OCC#CCOC(=O)NCCC` the growth inhibition was 2.5% (inactive). For `O=C(CC(=O)c1ccc(-c2ccc(C(=O)CC(=O)c3ccccc3)cc2)cc1)c1ccccc1`, the growth inhibition was -16.4% (inactive). In the case of `Cc1ccc(C)c(NC(=O)C(=O)C2C(=O)N(c3ccccc3)N=C2N)c1` (stereo not given), the growth inhibition was -38.5% (inactive). In the case of `CCc1cccc(NC(=O)c2cc(/C=C/c3ccccc3)[nH]c(=S)n2)c1`, the growth inhibition was -15.9% (inactive). In the case of `CSc1ccccc1N.[Cl][Cu][Cl]`, the growth inhibition was 28.8% (inactive). In the case of `BrC1=C(c2ccccc2)C2CCCCC2C1(Br)c1ccccc1` (stereo not given), the growth inhibition was 96.2% (active). In the case of `O=C1NC(=O)C2(CCC(O)C2)c2cc[n+]([O-])cc21` (stereo not given), the growth inhibition was -8.55% (inactive). With `COC(=O)C(=O)c1c(C(=O)OC)nc2nnc(N)n2c1C1CC1` the growth inhibition was -5.6% (inactive). For `CCOC(=O)C(=[N+]=[N-])C(=O)c1cc2ccccc2oc1=O`, the growth inhibition was -19.2% (inactive). For `CSc1c(C#N)c2c(Cl)ncnc2n1C(C)=O`, the growth inhibition was 1.7% (inactive). For `COC(=O)C(O)C(O)C(O)C(O)C(O)CO` (stereo not given), the growth inhibition was -1.4% (inactive). With `C=CCNC(=S)N(Cc1ccccc1)Cc1ccccc1` the growth inhibition was 86.2% (active). For `C[C@@]1(NC(=O)Cc2ccccc2)C(=O)N2CCS[C@@]21c1ccccc1`, the growth inhibition was 0.4% (inactive). With `N#CC1(C#N)CC1c1ccccc1` (stereo not given) the growth inhibition was 8.55% (inactive). In the case of `CCCCS(=O)(=O)N1CCCC1`, the growth inhibition was 4.15% (inactive). With `CCN(CC)CCNc1nc(N)c(C#N)c(C#N)c1C#N` the growth inhibition was 5.8% (inactive). For `CC(C)NC(=O)CCC(=O)O`, the growth inhibition was -14.9% (inactive). With `O=C1C(=Cc2ccc([N+](=O)[O-])cc2)C(=O)c2ccccc21` the growth inhibition was 28.9% (inactive). In the case of `O=C1C2Nc3ccccc3N=C2OC1c1cccc([N+](=O)[O-])c1` (stereo not given), the growth inhibition was 16.3% (inactive). For `N#Cc1sc2c(c1OC(=O)c1ccc(C(F)(F)F)cc1)c(=O)n(-c1ccccc1)c(=S)n2-c1ccccc1`, the growth inhibition was -11.9% (inactive). In the case of `O=[N+]([O-])c1ccc(C2=NOC3COC4C=CC=CC4OCC23)cc1` (stereo not given), the growth inhibition was -3.4% (inactive). In the case of `CCCCCCCCCCCCCC(=O)OCC(CCS(=O)(=O)O[C@H]1CC[C@@]2(C)C(=CC[C@@H]3C2CC[C@]2(C)C(=O)CCC32)C1)OC(=O)CCCCCCCCCCCCC` (stereo not given in full), the growth inhibition was -32.8% (inactive). For `O=C(/C(=C\c1ccccc1)c1ccccc1)c1ccccc1`, the growth inhibition was 25.1% (inactive). With `CCc1nc(Nc2cccc(Cl)c2)c2cnn(-c3ccccc3)c2n1` the growth inhibition was -11.2% (inactive). In the case of `C=CCNC(=S)N/C=C(\C#N)c1nc2ccccc2s1`, the growth inhibition was 0.3% (inactive). For `CC(=O)Oc1ccc2ccccc2c1CS(=O)(=O)O`, the growth inhibition was 5.6% (inactive). For `O=S(=O)(Nc1cc(C(F)(F)F)ccc1Cl)c1ccc(F)cc1`, the growth inhibition was -24.3% (inactive). For `NC(=O)CNC(=O)[C@@H]1C[C@@H](OCCC(=O)O)CN1C(=O)OCc1ccccc1`, the growth inhibition was -32.2% (inactive). With `O=C(O)CCC(=O)Nc1cc([N+](=O)[O-])ccc1OCc1ccccc1` the growth inhibition was 3.75% (inactive). In the case of `CC1=NN(c2ccccc2)C(N)C1` (stereo not given), the growth inhibition was 17.7% (inactive). In the case of `CN(Cc1ccc(Cl)cc1)C(=O)Nc1ccccc1Cl`, the growth inhibition was 6.7% (inactive). With `O=C(c1ccc(Cl)cc1Cl)N1CCCCC1` the growth inhibition was 1.45% (inactive). For `c1ccc(CN[C@]23C4C5CC6C7C5C2C7[C@@](NCc2ccccc2)(C64)N3Cc2ccccc2)cc1` (stereo not given in full), the growth inhibition was 2.7% (inactive). In the case of `CN(C)c1ncnc2nc[nH]c12`, the growth inhibition was -14.6% (inactive).
